Inhibition data for eleven molecules are collected here from ChEMBL document CHEMBL1157539, “Thousands of chemical starting points for antimalarial lead identification” (Nature, 2010).

The term Inhibition denotes the change of the read-out against control, counted positive when it falls. The low end stands for a response near the control, the high end for a response far below the control.

What all share (format): functional
In assay [1] the test system is Plasmodium falciparum. Nature of the assay: GSK_TCMDC: Inhibition of Plasmodium falciparum 3D7 in whole red blood cells, using parasite LDH activity as an index of growth. Test compounds present at 2uM.
Assay [2] concerns Plasmodium falciparum. The assay is described as follows: GSK_TCMDC: Inhibition of Plasmodium falciparum Dd2 in whole red blood cells, using parasite LDH activity as an index of growth. Test compounds present at 2uM.
Assay [3] relates to HepG2. The assay is described as follows: GSK_TCMDC: Percent inhibition of human HepG2 cell line. Test compounds present at 10uM.

Structures are written as SMILES.

With `Cc1cccc(C(=O)N2CCN(Cc3cccc(NC(=O)c4ccco4)c3)CC2)c1.O=C(O)C(F)(F)F`, the Inhibition in assay [1] was determined as 94%; in assay [2], 79%; in assay [3] it was 7%.

On to `CCSc1ccc(C)cc1CON1C(N)=NC(N)=NC1(C)C.Cl`, for which the Inhibition was determined as 94% in assay [1], 96% in assay [2] and 66% in assay [3].

As to `CC(C)(C)C(=O)Nc1ccc(C(=O)Nc2cccc(-c3nc4ccccc4[nH]3)c2)cc1`, the Inhibition in assay [1] is recorded as 96%; in assay [2], 62%; in assay [3], 56%.

As for `CCOc1cc(C(=O)Nc2ccccc2N2CCN(S(C)(=O)=O)CC2)cc(OCC)c1OCC`, the Inhibition stood at 91% in assay [1], 80% in assay [2] and 0% in assay [3].

Consider `Cl.O=C(NC1CCC(CCN2Cc3ccc(Br)cc3C2)CC1)c1cccc(-c2cccnc2)c1` (stereo not drawn), for which the Inhibition in assay [1] is 99%; in assay [2], 73%; in assay [3], 14%.

Regarding `CCCC(CNCc1cccc(OC(F)(F)C(F)F)c1)CNc1cc(=O)c2ccccc2[nH]1` (stereo not drawn), the Inhibition in assay [1] came to 100%; in assay [2], 94%; in assay [3] it was 0%.

For `COc1c(C2CCN(CCCCNC(=O)c3ccc(-c4ccc(C#N)cc4)cc3)CC2)ccc2c1C(C)(C)CCC2(C)C`, the Inhibition in assay [1] came to 100%; in assay [2], 86%; in assay [3] it was 98%.

As for `CCC[C@@H]([C@@H](CC(C)C)C(=O)N[C@@H](CCC/N=C(/N)NS(C)(=O)=O)C(=O)Nc1nccs1)N(O)C=O`, the Inhibition was 95% in assay [1], 41% in assay [2] and 10% in assay [3].

`CN(C)CCNC(=O)c1ccc(-c2cnc3ccc(NCc4ccc(Cl)c(Cl)c4)nn23)cc1`: the Inhibition in assay [1] amounted to 98%; in assay [2], 98%; in assay [3], 60%.

As for `Cc1cccnc1Nc1nc(-c2ccccn2)cs1`, the results for the Inhibition in assay [1], in assay [2] and in assay [3] were 96%, 99% and 60%, respectively.

Take `Br.Cc1cccc(OCCCCON2C(=N)N=C(N)NC2(C)C)c1C`: the Inhibition in assay [1] worked out at 97%; in assay [2] it was 95%; in assay [3] it was 65%.
